Data on one sequence can be found in paper PMC7862700, “An all-to-all approach to the identification of sequence-specific readers for epigenetic DNA modifications on cytosine”.

Test in all cases: DAPPL (digital affinity profiling via proximity ligation, sequencing); 10 mM Tris-HCl pH 7.5, 50 mM NaCl, 1 mM DTT, 4% glycerol, room temperature, 30 min; GST-TFs on glutathione beads, 16-mer random dsDNA library, 0.1% formaldehyde crosslink after washing; high values mean tight binding
Details in all cases: protein: recombinant; tags: N-terminal GST; dsDNA, one strand shown

Test [1] has as its target T1, FLI1 (Homo sapiens, UniProt Q01543 1-452).
T1 sequence: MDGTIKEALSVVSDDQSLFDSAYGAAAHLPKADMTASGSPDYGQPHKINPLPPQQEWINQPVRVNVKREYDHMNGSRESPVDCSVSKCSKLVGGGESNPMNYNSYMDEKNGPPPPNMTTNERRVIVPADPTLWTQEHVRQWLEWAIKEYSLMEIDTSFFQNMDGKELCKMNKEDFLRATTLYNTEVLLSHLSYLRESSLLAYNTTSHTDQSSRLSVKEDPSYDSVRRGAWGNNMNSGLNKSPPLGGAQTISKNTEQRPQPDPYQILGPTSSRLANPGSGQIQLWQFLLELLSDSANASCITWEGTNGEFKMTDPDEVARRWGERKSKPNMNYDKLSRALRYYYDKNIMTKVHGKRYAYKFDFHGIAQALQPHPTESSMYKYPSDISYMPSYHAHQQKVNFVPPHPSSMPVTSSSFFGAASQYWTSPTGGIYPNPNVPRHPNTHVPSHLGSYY
An outline of the steps: (§1)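 GST fusions of human transcription factors were expressed in yeast and captured with glutathione beads. Once given DNA barcodes and pooled alongside a tag-only sample, they were incubated for 30 min at room temperature with 200 nmole of a random double-stranded 16-mer DNA library in Tris/NaCl/DTT/glycerol buffer, then washed, crosslinked (0.1% formaldehyde), proximity-ligated, PCR-amplified and sequenced on an Illumina NextSeq500. The binding signal of each hexamer is its read frequency for a factor divided by its frequency for the tag-only sample.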

Test [2] deals with T2, ELK1 (Homo sapiens, UniProt P19419 1-428).
T2 sequence: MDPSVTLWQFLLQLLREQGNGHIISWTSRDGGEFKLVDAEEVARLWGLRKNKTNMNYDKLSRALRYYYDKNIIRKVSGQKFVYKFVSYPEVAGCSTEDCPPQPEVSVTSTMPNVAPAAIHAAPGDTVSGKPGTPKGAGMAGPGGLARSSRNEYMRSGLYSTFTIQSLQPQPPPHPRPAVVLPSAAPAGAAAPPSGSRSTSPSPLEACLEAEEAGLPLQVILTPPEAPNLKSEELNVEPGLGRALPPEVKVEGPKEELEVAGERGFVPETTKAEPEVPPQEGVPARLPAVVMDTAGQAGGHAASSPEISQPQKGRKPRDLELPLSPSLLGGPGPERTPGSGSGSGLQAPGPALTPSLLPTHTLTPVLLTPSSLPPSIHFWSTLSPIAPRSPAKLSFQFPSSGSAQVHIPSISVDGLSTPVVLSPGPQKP
The procedure, abridged:
as §1

For test [3], the target named is T3, GABPA (Homo sapiens, UniProt Q06546 1-454).
T3 sequence: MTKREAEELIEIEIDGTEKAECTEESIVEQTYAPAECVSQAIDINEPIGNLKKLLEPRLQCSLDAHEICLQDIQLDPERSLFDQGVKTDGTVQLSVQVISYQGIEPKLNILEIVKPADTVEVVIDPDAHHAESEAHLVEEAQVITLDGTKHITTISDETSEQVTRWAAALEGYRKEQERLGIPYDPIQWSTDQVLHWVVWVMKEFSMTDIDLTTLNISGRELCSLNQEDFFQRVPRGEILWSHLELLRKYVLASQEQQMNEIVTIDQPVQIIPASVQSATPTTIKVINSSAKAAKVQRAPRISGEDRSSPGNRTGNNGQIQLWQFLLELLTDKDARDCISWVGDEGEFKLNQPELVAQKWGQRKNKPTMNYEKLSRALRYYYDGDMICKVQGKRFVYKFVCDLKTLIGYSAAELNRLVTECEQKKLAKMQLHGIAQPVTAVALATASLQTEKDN
An outline of the steps: as §1

Test [4] deals with T4, ERG (Homo sapiens, UniProt P11308 1-479).
T4 sequence: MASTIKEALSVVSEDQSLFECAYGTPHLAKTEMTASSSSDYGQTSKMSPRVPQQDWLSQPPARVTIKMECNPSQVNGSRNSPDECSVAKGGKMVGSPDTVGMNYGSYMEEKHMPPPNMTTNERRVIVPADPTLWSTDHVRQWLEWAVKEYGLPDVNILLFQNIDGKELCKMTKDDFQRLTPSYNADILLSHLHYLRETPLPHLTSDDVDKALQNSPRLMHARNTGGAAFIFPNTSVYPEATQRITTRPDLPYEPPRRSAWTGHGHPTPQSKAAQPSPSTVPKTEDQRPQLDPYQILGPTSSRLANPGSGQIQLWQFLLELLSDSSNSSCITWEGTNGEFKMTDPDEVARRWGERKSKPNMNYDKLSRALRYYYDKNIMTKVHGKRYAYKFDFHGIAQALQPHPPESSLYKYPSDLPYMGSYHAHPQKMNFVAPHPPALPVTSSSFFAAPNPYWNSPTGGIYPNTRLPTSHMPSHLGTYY
The procedure, abridged:
as §1

Test [5] deals with ELF1 (Homo sapiens, UniProt P32519 1-619). The procedure, abridged: as §1
The target in test [6] is T5, EHF (Homo sapiens, UniProt Q9NZC4 1-300).
T5 sequence: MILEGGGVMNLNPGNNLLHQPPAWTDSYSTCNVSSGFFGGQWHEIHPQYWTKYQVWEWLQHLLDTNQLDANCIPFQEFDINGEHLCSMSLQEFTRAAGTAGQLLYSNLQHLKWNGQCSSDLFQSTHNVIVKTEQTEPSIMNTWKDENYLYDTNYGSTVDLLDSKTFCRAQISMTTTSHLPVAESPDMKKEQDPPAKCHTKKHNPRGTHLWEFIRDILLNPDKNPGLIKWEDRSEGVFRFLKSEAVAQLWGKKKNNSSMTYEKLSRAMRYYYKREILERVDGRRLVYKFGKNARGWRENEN
An outline of the steps: as §1

Test [7] addresses SPI1 (Homo sapiens, UniProt P17947 1-270). An outline of the steps: as §1
Test [8] concerns the target SPIB (Homo sapiens, UniProt Q01892 1-262). An outline of the steps: as §1
Test [9] concerns the target T6, ELK3 (Homo sapiens, UniProt P41970 1-407).
T6 sequence: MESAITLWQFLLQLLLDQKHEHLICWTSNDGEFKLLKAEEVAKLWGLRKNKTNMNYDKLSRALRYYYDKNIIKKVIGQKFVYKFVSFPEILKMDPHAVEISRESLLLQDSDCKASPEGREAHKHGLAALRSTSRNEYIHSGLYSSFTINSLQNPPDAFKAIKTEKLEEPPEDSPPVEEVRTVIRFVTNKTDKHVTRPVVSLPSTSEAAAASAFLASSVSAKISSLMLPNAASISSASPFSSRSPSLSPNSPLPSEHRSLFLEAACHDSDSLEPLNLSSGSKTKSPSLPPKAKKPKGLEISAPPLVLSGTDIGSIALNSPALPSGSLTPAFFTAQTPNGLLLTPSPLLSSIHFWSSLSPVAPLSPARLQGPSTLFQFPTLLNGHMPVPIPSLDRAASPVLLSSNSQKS
The procedure, abridged: as §1

The target in test [10] is T7, FEV (Homo sapiens, UniProt Q99581 1-238).
T7 sequence: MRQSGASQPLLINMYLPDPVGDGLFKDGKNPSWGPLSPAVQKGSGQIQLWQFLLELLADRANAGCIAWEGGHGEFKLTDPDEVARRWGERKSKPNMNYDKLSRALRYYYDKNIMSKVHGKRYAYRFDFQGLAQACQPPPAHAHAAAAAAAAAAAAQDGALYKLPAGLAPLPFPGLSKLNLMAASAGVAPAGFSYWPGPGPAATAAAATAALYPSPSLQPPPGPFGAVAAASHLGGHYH
An outline of the steps:
as §1

Test [11] concerns the target ETV5 (Homo sapiens, UniProt P41161 1-510). An outline of the steps:
as §1

Test [12] deals with T8, SPIC (Homo sapiens, UniProt Q8N5J4 1-248).
T8 sequence: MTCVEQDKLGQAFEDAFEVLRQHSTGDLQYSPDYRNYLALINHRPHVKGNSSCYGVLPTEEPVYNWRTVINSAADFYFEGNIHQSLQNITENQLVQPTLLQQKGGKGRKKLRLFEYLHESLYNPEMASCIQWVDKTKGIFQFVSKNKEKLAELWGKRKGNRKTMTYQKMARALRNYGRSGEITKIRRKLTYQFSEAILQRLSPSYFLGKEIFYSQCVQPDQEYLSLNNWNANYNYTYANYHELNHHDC
The procedure, abridged:
as §1

Test [13] has as its target ELF4 (Homo sapiens, UniProt Q99607 1-663). The procedure, abridged: as §1
Test [14] concerns the target T9, ELK4 (Homo sapiens, UniProt P28324-2 1-405).
T9 sequence: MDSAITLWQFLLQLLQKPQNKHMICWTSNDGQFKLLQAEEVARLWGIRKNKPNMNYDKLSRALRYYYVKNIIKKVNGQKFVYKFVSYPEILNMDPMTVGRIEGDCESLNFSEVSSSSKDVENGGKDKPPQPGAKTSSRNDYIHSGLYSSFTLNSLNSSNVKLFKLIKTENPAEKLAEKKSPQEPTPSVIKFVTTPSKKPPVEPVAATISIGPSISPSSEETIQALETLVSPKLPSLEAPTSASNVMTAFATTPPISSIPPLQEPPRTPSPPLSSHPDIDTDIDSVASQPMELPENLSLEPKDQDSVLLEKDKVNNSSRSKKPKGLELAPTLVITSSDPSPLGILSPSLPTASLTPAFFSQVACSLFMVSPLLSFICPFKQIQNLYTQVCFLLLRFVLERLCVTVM
An outline of the steps: as §1

Test [15] addresses T10, ETV2 (Homo sapiens, UniProt O00321 1-342).
T10 sequence: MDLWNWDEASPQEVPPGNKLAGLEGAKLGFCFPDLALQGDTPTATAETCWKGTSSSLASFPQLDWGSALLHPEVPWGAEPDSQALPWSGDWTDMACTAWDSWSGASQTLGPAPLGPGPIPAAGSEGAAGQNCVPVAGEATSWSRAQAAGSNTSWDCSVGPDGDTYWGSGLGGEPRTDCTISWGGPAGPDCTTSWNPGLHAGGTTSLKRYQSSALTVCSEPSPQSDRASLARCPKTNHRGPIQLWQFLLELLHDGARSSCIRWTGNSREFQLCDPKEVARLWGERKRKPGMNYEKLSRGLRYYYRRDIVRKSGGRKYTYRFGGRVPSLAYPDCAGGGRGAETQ
An outline of the steps:
as §1

In test [16] the target is T11, ELF3 (Homo sapiens, UniProt P78545 1-371).
T11 sequence: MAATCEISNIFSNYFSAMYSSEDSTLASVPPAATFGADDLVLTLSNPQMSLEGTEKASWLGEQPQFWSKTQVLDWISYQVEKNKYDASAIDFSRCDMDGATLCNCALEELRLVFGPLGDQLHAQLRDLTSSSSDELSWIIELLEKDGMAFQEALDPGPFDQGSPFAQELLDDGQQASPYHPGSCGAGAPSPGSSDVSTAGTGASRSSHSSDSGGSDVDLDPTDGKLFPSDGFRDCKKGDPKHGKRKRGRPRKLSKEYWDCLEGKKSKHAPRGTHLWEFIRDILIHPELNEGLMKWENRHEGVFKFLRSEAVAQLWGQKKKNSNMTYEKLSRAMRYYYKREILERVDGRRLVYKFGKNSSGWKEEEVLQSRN
The procedure, abridged: as §1

Test [17] addresses ETV1 (Homo sapiens, UniProt P50549 1-477). An outline of the steps:
as §1

ETV5, sequence (P41161 whole entry): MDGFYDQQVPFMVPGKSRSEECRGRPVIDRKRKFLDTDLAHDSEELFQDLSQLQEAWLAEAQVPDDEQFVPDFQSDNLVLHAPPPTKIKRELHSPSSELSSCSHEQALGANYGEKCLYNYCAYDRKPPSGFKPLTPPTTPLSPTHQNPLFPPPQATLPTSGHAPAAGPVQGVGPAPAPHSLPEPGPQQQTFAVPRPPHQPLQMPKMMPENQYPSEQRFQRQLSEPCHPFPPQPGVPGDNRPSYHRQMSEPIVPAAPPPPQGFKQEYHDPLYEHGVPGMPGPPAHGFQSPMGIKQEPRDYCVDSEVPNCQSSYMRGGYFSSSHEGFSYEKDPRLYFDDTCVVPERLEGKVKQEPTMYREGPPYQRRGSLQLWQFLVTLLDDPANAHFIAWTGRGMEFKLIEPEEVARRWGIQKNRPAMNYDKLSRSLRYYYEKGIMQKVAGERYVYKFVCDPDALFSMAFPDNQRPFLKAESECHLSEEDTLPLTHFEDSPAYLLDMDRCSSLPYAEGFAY
ETV1, sequence (P50549 whole entry): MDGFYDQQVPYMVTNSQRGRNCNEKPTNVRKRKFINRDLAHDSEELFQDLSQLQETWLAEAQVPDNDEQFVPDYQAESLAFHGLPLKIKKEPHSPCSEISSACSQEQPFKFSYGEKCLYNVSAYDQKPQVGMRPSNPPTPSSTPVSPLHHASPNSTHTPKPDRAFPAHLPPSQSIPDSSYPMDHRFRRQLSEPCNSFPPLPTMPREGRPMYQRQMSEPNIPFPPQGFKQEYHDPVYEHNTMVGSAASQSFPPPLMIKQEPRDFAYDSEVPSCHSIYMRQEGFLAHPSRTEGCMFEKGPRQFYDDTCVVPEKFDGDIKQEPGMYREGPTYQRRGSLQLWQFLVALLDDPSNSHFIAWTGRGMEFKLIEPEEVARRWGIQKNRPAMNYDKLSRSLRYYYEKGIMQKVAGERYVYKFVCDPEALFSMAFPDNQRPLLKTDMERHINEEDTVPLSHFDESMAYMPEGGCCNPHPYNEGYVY
ELF1, sequence (P32519 whole entry): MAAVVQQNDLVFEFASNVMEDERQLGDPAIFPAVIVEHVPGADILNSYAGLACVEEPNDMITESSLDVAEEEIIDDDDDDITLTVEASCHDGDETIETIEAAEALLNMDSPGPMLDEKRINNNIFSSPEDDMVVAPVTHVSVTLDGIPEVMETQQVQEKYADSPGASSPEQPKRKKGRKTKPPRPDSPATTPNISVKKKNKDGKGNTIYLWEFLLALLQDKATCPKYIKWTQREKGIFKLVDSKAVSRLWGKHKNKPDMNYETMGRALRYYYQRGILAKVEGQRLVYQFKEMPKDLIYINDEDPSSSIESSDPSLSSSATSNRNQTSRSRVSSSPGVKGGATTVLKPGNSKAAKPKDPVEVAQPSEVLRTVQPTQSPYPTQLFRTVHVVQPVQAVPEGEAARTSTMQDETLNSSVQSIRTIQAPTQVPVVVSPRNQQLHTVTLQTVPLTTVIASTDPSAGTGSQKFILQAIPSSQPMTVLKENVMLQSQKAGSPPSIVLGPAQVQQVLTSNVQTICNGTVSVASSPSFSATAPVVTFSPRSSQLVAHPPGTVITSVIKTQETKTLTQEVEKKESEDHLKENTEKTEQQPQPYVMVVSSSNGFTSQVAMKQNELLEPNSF
SPIB, sequence (Q01892 whole entry): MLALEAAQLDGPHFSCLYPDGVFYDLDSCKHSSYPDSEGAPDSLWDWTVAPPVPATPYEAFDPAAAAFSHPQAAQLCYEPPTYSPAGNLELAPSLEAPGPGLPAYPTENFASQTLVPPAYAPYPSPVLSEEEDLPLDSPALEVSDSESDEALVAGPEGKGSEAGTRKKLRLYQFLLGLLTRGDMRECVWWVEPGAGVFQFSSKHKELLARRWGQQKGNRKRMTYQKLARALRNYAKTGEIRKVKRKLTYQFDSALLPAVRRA
ELF4, sequence (Q99607 whole entry): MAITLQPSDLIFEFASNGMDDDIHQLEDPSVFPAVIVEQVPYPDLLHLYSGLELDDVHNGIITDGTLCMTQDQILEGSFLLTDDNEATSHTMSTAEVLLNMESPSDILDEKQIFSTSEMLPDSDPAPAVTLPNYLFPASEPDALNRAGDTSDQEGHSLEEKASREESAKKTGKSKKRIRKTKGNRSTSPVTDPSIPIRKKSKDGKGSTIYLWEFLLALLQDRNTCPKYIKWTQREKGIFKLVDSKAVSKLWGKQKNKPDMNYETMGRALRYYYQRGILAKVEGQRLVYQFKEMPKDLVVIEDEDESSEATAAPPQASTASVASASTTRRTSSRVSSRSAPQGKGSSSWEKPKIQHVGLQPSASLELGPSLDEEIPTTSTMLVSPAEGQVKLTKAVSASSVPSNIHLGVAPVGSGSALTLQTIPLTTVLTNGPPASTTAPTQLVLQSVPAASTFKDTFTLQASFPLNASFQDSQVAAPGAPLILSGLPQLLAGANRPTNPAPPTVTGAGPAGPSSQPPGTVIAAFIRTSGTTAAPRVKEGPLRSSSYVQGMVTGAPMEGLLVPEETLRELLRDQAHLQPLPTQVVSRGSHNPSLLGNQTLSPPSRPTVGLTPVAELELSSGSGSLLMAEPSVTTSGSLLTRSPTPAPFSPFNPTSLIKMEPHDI

As to GGACAT, the binding signal in [1] is 1.19 fold enrichment (6-mer frequency, TF over GST control); in test [2], 1.19 fold enrichment (6-mer frequency, TF over GST control); in [3], 1.24 fold enrichment (6-mer frequency, TF over GST control); in [4] it was 1.24 fold enrichment (6-mer frequency, TF over GST control); in [5], 1.19 fold enrichment (6-mer frequency, TF over GST control); in [6] it was 1.19 fold enrichment (6-mer frequency, TF over GST control). Also, the binding signal was 1.13 fold enrichment (6-mer frequency, TF over GST control) in test [7]; 1.14 fold enrichment (6-mer frequency, TF over GST control) in test [8]; 1.19 fold enrichment (6-mer frequency, TF over GST control) in test [9]; 1.56 fold enrichment (6-mer frequency, TF over GST control) in [10]; 1.18 fold enrichment (6-mer frequency, TF over GST control) in [11]; 1.28 fold enrichment (6-mer frequency, TF over GST control) in [12]. The binding signal in test [13] is 1.11 fold enrichment (6-mer frequency, TF over GST control); in test [14], 1.07 fold enrichment (6-mer frequency, TF over GST control); in test [15], 1.16 fold enrichment (6-mer frequency, TF over GST control); in test [16], 1.24 fold enrichment (6-mer frequency, TF over GST control); in [17] it was 1.23 fold enrichment (6-mer frequency, TF over GST control).
